Assay [1] in a line: NCI Yeast Anticancer Drug Screen. Data for the rad50 strain (AID 155).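 Also: 0% = growth of vehicle-only cultures of the same strain.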 The conditions noted are these: S. cerevisiae rad50 strain growth inhibition; at 50.0 µM; hits give high values. In a few lines: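 Inhibition values express reduced yeast growth in compound-treated cultures relative to vehicle-treated controls.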
Assay [2] is described as follows: NCI Yeast Anticancer Drug Screen. Data for the mec2-1 strain (AID 157). The conditions noted are these: S. cerevisiae mec2-1 strain, at 50.0 µM, hits give high values. In a few lines:
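Vehicle-treated cultures served as reference for growth inhibition of compound-exposed mec2-1 yeast.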

Assay [3] can be described thus: NCI Yeast Anticancer Drug Screen. Data for the sgs1 mgt1 strain (AID 161).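 Also: 0% = growth of cultures given vehicle only.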 The conditions noted are these: S. cerevisiae sgs1 mgt1 strain, at 50.0 µM, hits give high values. In a few lines:
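Read-out: growth inhibition vs vehicle controls. Cells: mutant yeast strain deficient in DNA damage repair.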

Assay [4] is described as follows: NCI Yeast Anticancer Drug Screen. Data for the cln2 rad14 strain (AID 165).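 Also: 0% = growth equal to vehicle treated cultures.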 The conditions noted are these: S. cerevisiae cln2 rad14 strain, at 50.0 µM, hits give high values. In a few lines: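 Each compound was tested on cln2 rad14 yeast. Inhibition of growth was calculated against vehicle-exposed controls.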
Assay [5] can be described thus: NCI Yeast Anticancer Drug Screen. Data for the bub3 strain (AID 167). As to conditions: S. cerevisiae bub3 mutant strain, at 50.0 µM, hits give high values. In a few lines:
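Steps: expose the mutant yeast strain to compound; grow alongside vehicle-treated cultures; measure growth; express inhibition against the vehicle cultures.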

Assay [6] can be described thus: NCI Yeast Anticancer Drug Screen. Data for the mlh1 rad18 strain (AID 175). As to conditions: S. cerevisiae mlh1 rad18 strain growth inhibition; at 50.0 µM; hits give high values. In outline: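 Vehicle-treated cultures served as the reference for growth inhibition in a yeast strain carrying DNA damage repair alterations exposed to each compound.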

The panel holds about 79,000 compounds, 15% with a hit somewhere; the sample as a whole holds those more often. Values without a mark were called inactive. The source made the active and inactive calls. Rule as the data show it: active = growth inhibition above about 70%; inactive = the rest.

Turning to `CCOP(=O)(OCC)O/N=C(/C#N)c1ccccc1`, the growth inhibition in assay [1] was 11.3%; in assay [2], -6.4%; in assay [3], 18.4%; in assay [4] it was -0.35%; in assay [5], -7.45%; in assay [6] it was -1%.

As for `Oc1ccc(Cl)c(Cl)c1`, the growth inhibition in assay [1] is -3.45%; in assay [2], -32.5%; in assay [3], -72.8%; in assay [4] it was -3.1%; in assay [5] it was -51.5%; in assay [6], -13.8%.

In the case of `CN(C)P(=O)(N(C)C)N(C)C` (tested in a mixture with another compound), the growth inhibition in assay [1] was 8.45%; in assay [2], -7%; in assay [3], 3.65%; in assay [4] it was -21.1%; in assay [5] it was -31.6%; in assay [6] it was -14.3%.

`CS(=O)(=O)C(Cl)Cl`: the growth inhibition in assay [1] was -1.5%; in assay [2], -4.75%; in assay [3], 0.75%; in assay [4], -2.45%; in assay [5] it was 6.3%; in assay [6] it was 19.8%.

`CC(=O)OC[C@]12CCC(C)=C[C@H]1O[C@@H]1[C@H](O)[C@@H](OC(C)=O)[C@@]2(C)[C@@]12CO2`: the growth inhibition in assay [1] was -9.2%; in assay [2], -26.6%; in assay [3], 14.9%; in assay [4] it was -3.45%; in assay [5], -1.3%; in assay [6], -6.7%.

As to `CC1CN1C1=C(Br)C(=O)C(N2CC2C)=C(Br)C1=O` (stereo not given), the growth inhibition in assay [1] is 73.7% (active); in assay [2], 23.1%; in assay [3], 84% (active); in assay [4], -3.05%; in assay [5] it was 62%; in assay [6] it was 79.8% (active).

Regarding `C=C[CH2][Sn]([Br])([c]1ccccc1)[c]1ccccc1`, the growth inhibition in assay [1] is 99.3% (active); in assay [2], 99.2% (active); in assay [3], 99.2% (active); in assay [4], 98.8% (active); in assay [5], 98.8% (active); in assay [6] it was 99.3% (active).

On to `COc1ccc2c(c1)c(CC(C)[N+](=O)[O-])c(C)n2Cc1ccccc1` (stereo not given), for which the growth inhibition in assay [1] was 6.5%; in assay [2] it was 8.35%; in assay [3] it was 5.65%; in assay [4], -9.95%; in assay [5], -3.3%; in assay [6] it was 6.9%.

For `CC1CCC2C(C)C3C(CC4C5CCC6CC(O)CCC6(C)C5CCC43C)N2C1` (stereo not given), the growth inhibition in assay [1] is 17.1%; in assay [2] it was 23.4%; in assay [3] it was 17.5%; in assay [4], -29.1%; in assay [5] it was -18.4%; in assay [6], 15.7%.

Take `COc1cc(C2c3cc4c(cc3OC(C)(O)C2C(C)=O)OCO4)cc(OC)c1OC` (stereo not given): the growth inhibition in assay [1] is -10.2%; in assay [2], -0.15%; in assay [3] it was 3.9%; in assay [4], -18.6%; in assay [5], -1.1%; in assay [6] it was -7.45%.

On to `Cc1ccc(S(N)(=O)=O)cc1`, for which the growth inhibition in assay [1] was 22%; in assay [2], -5.05%; in assay [3], 5.8%; in assay [4] it was -8.25%; in assay [5], 12.8%; in assay [6], 18.8%.

Turning to `Nc1ccc(P(=O)(O)O)cc1`, the growth inhibition in assay [1] is -7.8%; in assay [2], -9.55%; in assay [3], -11.7%; in assay [4], -36.1%; in assay [5] it was -1.05%; in assay [6], -3.95%.

As to `Nc1nn[nH]n1` (tested in a mixture with another compound), the growth inhibition was -4.65% in assay [1]; 1.45% in assay [2]; -3.7% in assay [3]; -27.1% in assay [4]; 0.05% in assay [5]; -3.05% in assay [6].

For the molecule `CCC(CC)CNC(=O)C(Cl)Cl`, the growth inhibition in assay [1] is -2.25%; in assay [2] it was -9.8%; in assay [3], 18.6%; in assay [4] it was -18.1%; in assay [5], -3.4%; in assay [6] it was -1%.

With `COc1ccc(C(=O)O[C@H]2CC[C@@]3(C)[C@@H]4CC[C@H]5[C@]6(O)C[C@H](O)[C@@]7(O)[C@@H](CN8C[C@@H](C)CC[C@H]8[C@@]7(C)O)[C@]6(O)C[C@@]53OC24O)cc1OC`, the growth inhibition in assay [1] is -16.7%; in assay [2], -32%; in assay [3] it was -28.9%; in assay [4], 6.4%; in assay [5], -28.8%; in assay [6] it was -5.15%.

As for `Nc1c(Cl)c(Cl)nc(C(=O)O)c1Cl`, the growth inhibition in assay [1] was 16%; in assay [2], 9%; in assay [3], 7.05%; in assay [4], 3.8%; in assay [5] it was 21.5%; in assay [6], 24.2%.

With `Oc1ccccc1/C=N/C(O)C(Cl)(Cl)Cl` (stereo not given), the growth inhibition was 30.2% in assay [1]; 31.6% in assay [2]; 34.9% in assay [3]; 41.3% in assay [4]; 48.1% in assay [5]; 30.6% in assay [6].

For `[C-]#[O+].[C-]#[O+].[Ir].[O-]c1cccc2cccnc12`, the growth inhibition in assay [1] is -19.2%; in assay [2], -27.6%; in assay [3] it was -4.6%; in assay [4], 12.7%; in assay [5] it was -13.2%; in assay [6] it was -4.8%.

For the molecule `CC(C)CCCC(C)C1CCC2C3CC=C4CC([Se][As](C)C)CCC4(C)C3CCC12C` (stereo not given), the growth inhibition was 11.1% in assay [1]; -0.1% in assay [2]; 8.55% in assay [3]; 14.7% in assay [4]; 0.6% in assay [5]; -7.4% in assay [6].

For the molecule `Nc1cc(S(=O)(=O)F)cc(Cl)c1O`, the growth inhibition was 25.2% in assay [1]; -3.55% in assay [2]; 14.9% in assay [3]; -61.2% in assay [4]; 23.2% in assay [5]; 24.6% in assay [6].

The record behind these values is PubChem BioAssay (NCI).
